Experimental findings from the supplement of paper PMC11417369 are described below.

± gives the standard deviation of the averaged measurements. Whole data set: some 25,000 sequences, median “ln(normalized median fluorescence intensity)” near 8.6, cut for the highest 2% near 10. Only a selection was taken, and the highest values are over-represented in it overall.

The experiment concerns PfAP2-EXP AP2 domain (GST-tagged). The experiment is described as follows: gcPBM binding intensity (ln(normalized median fluorescence intensity)); higher = stronger DNA binding. Summed up: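 In this array assay, P. falciparum DNA-binding domains with a GST tag, expressed in E. coli, were applied for 1 h to primer-extended double-stranded 36-bp intergenic genomic probes and negative controls on an Agilent 4 × 180k array. Bound protein was visualised with Alexa488 anti-GST antibody at 488 nm. Binding intensity is the highest Masliner-normalised natural-log median intensity across replicate spots of either probe orientation.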
Consider “ATAGAACTGAATAAATCTATAAATAAATATATATAT [GTGCAC_negctrl_site604]”, for which the “gcPBM binding intensity (ln)” value came to 9.16 ± 0.23.

Consider “ATAAATAAATAAGTACATATATATATGTATATATAT [TGCATGCA_negctrl_site223]”, for which the “gcPBM binding intensity (ln)” value was determined as 8.775 ± 0.021.

As to TTATATGGATATACAGTGCATATATACATATAAGTG, the “gcPBM binding intensity (ln)” value turned out to be 8.61 ± 0.26.

Turning to TTGTGTACATATTAAGTGCATATATATATATATATA, the “gcPBM binding intensity (ln)” value was 10.4 ± 0.33.

For the sequence ATATTTTATATAATAGTGCAAATAATATTAAATAAT, the “gcPBM binding intensity (ln)” value came to 8.66 ± 0.21.

In the case of “ATATATATATATGTGTGTACTTAAAAATATAATGCA [XGTACX_site7753]”, the “gcPBM binding intensity (ln)” value amounted to 10.2 ± 0.14.

As to “AAAAAAAAAATACATACACACACACCCACCCATATA [CACACA_site9187]”, the “gcPBM binding intensity (ln)” value came out at 9.14 ± 0.54.

For the sequence “GAGAAATGGGGACACACACACATATTATATATATAT [CACACA_site4943]”, the “gcPBM binding intensity (ln)” value came out at 9.71 ± 0.2.

For “ATTCATCCAATAATGTGAATTATCATGATAAACTTA [TGCATGCA_negctrl_site406]”, the “gcPBM binding intensity (ln)” value worked out at 8.26 ± 0.43.

As to “ATGATATGGATAAATACACACAATAAAATAATGTCT [CACACA_site6786]”, the “gcPBM binding intensity (ln)” value stood at 8.71 ± 0.43.

“AATAAATAAATAAGTACACACATATATATATATATA [CACACA_site284]”: the “gcPBM binding intensity (ln)” value was found to be 10.2 ± 0.6.

For “ATATAAACACTGAATGCATGCACATATATATATATA [TGCATGCA_site940]”, the “gcPBM binding intensity (ln)” value came to 10.45 ± 0.049.

As for “AAAAAAAATACATACATACACACATATATATATATA [CACACA_site912]”, the “gcPBM binding intensity (ln)” value was determined as 9.98 ± 0.38.

With “TATTTAATTACATGAACACACATTAGATATTTTTAA [CACACA_site7405]”, the “gcPBM binding intensity (ln)” value was 8.14 ± 0.44.

With “AAATAAATAATTTAATGTACATATATAATATATATA [XGTACX_site1831]”, the “gcPBM binding intensity (ln)” value was 8.5 ± 0.11.

Take “TATAATATATACAAATGTACATATATATATATATAT [XGTACX_site4559]”: the “gcPBM binding intensity (ln)” value was found to be 10.2 ± 0.42.

Regarding “TATATATATAACAGAATGCACTTTATATGTTCATAT [GTGCAC_site9880]”, the “gcPBM binding intensity (ln)” value amounted to 8.94 ± 0.14.

Turning to “TAAATACATAAATACACACACATATATATATATATA [CACACA_site5549]”, the “gcPBM binding intensity (ln)” value amounted to 10.2 ± 0.35.

For “AATTGCTCGATATATGCACACAGTTTTGTTATTTTT [CACACA_site8465]”, the “gcPBM binding intensity (ln)” value was 8.94 ± 0.36.

Consider “TCATATGTTAAATGATGTACATTTAATATAAATAAA [XGTACX_site900]”, for which the “gcPBM binding intensity (ln)” value turned out to be 8.38 ± 0.15.

Turning to “GTATATAAGTATATATGTACATATATTTTATATATA [XGTACX_site4745]”, the “gcPBM binding intensity (ln)” value came to 8.42 ± 0.23.

Regarding “ATAATAATTTAATACATACACACGTATATCTTTTTT [CACACA_site2041]”, the “gcPBM binding intensity (ln)” value stood at 8.45 ± 0.4.

In the case of “TAATCAATTCAATATTGTACGATATTTACCTTTAAA [XGTACX_site4678]”, the “gcPBM binding intensity (ln)” value turned out to be 8.89 ± 0.42.

As for “ATCATATTTTTATGTGTGCACTTTTTTTTTTTTTTT [GTGCAC_site9555]”, the “gcPBM binding intensity (ln)” value was found to be 9.02 ± 0.099.

As to “AAAAATATATAAAGAAAAAGAATATAATATAAAATA [GTGCAC_negctrl_site208]”, the “gcPBM binding intensity (ln)” value is 8.53 ± 0.38.

For “GGAAAAGGTATCCGTTCACACATAAATGGATACCAT [CACACA_site5072]”, the “gcPBM binding intensity (ln)” value was 8.31 ± 0.4.

As to “TTTTTTTTTTTGTTTTGTACATAAATTGCAACCAAT [XGTACX_site8949]”, the “gcPBM binding intensity (ln)” value turned out to be 8.73 ± 0.57.

Regarding “ATATTATGTCTACATAAACACACATATATATAAAAA [CACACA_site7976]”, the “gcPBM binding intensity (ln)” value turned out to be 8.62 ± 0.48.

As for “TACAGACATACATACACACATACATACAGACATACA [CACACA_site1941]”, the “gcPBM binding intensity (ln)” value was 8.66 ± 0.26.

As to “ATATATATATATATGTGTACATATAAGATAGAAGAA [XGTACX_site3198]”, the “gcPBM binding intensity (ln)” value was 10.2 ± 0.35.

With “TTATACACCTTTCATTGTACATATAATTTATATTCT [XGTACX_site8685]”, the “gcPBM binding intensity (ln)” value was determined as 8.95 ± 0.33.

Take “CATATACATACACATACACACATACACCCATACACA [CACACA_site8514]”: the “gcPBM binding intensity (ln)” value is 8.77 ± 0.55.

On to “TATATAGAAAACAAGGCATGCAAATAACAAATTGTG [TGCATGCA_site473]”, for which the “gcPBM binding intensity (ln)” value was 9.85 ± 0.36.

As to “TTTTTTTTTTGATGCACACACCTGAACGAGTTAATA [CACACA_site4329]”, the “gcPBM binding intensity (ln)” value came to 8.83 ± 0.37.

For ATATATATCTTTTGTGTGCACATATATATAATATAT, the “gcPBM binding intensity (ln)” value is 8.97 ± 0.24.

As to “TTCTATATATTTGGAAGTACATTATATTTATTTTTT [XGTACX_site3172]”, the “gcPBM binding intensity (ln)” value turned out to be 8.44 ± 0.33.

In the case of ATAAATAAAACAACAGTGCAATAAAATTAGTTGAGG, the “gcPBM binding intensity (ln)” value was 9.035 ± 0.021.

With “AATATGTTATAAATATGTTATAAATAATAAATAAAT [GTGCAC_negctrl_site135]”, the “gcPBM binding intensity (ln)” value was found to be 8.45 ± 0.47.

Turning to “TCATATCTTTTGAGCACACATATATATATATAAAGG [CACACA_site3338]”, the “gcPBM binding intensity (ln)” value worked out at 8.71 ± 0.34.

Turning to “GTTACATACAGATACACACACATATATATATATATA [CACACA_site4652]”, the “gcPBM binding intensity (ln)” value came to 10.2 ± 0.15.

For “TATATATATATGTGTACACATGTCGCATTTTTTTAT [CACACA_site4648]”, the “gcPBM binding intensity (ln)” value came to 10 ± 0.26.

In the case of “TACCTAAATAAATGGACACACACATATATATATATA [CACACA_site8407]”, the “gcPBM binding intensity (ln)” value was determined as 10.1 ± 0.3.

Take “TATAAGAGAAGAAGAAAAAAAAGGTTTCTATAGAAA [XGTACX_negctrl_site421]”: the “gcPBM binding intensity (ln)” value worked out at 8.76 ± 0.52.

Regarding “TCCCATAATATTAGTAGTACTATTAATATTTTCAGG [XGTACX_site4925]”, the “gcPBM binding intensity (ln)” value was found to be 8.33 ± 0.42.

For “ATAAAAAAATCAGACACACACACGTAAACACATACA [CACACA_site5529]”, the “gcPBM binding intensity (ln)” value was 8.76 ± 0.57.
